For 2 molecules, outcome and AC50 results are on record in PubChem BioAssay (EPA / NIEHS).

Activity calls are given as the source filed them. Rule for the calls: active = hit-call score of the fitted dose curve at least 0.9, where 1 is the maximum; inactive = score below 0.9.

The term AC50 denotes the concentration giving half of the maximal activity seen.

What all share (conditions): mRNA level, 48 h; actives raise or lower the signal
Read-out in test [1]: flavin-containing dimethylaniline monooxygenases 3 (FMO3), FMO3 (gene 2328)
The test is described as follows: LTEA_HepaRG_FMO3: Life Technologies and Expression Analysis (LTEA) Assay for flavin-containing dimethylaniline monooxygenases 3 (FMO3) using HepaRG (AID 2283453). An outline of the steps: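 Differentiated HepaRG cells in serum-free induction medium, exposed 48 h in duplicate to 8 half-log concentrations up to 100 uM in 0.5% DMSO. FMO3 mRNA by qRT-PCR, normalized to ACTB, GAPDH, POLR2A; bidirectional fit vs DMSO.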

Read-out in test [2]: Cytochrome P450 (CYP1A1), CYP1A1 (gene 1543)
As to the kind of experiment: LTEA_HepaRG_CYP1A1: Life Technologies and Expression Analysis (LTEA) Assay for Cytochrome P450 (CYP1A1) using HepaRG (AID 2283454). An outline of the steps: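 Differentiated human HepaRG cells, after 48 h plating, exposed in duplicate for 48 h in serum-free induction medium to 8 half-log concentrations up to 100 uM in 0.5% DMSO. CYP1A1 mRNA by qRT-PCR, normalized to ACTB/GAPDH/POLR2A; bidirectional fit versus DMSO.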

Read-out in test [3]: CFLAR gene, CFLAR (gene 8837)
As to the kind of experiment: LTEA_HepaRG_CFLAR: Life Technologies and Expression Analysis (LTEA) Assay for CFLAR gene using HepaRG (AID 2283455). The procedure, abridged:
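HepaRG, 48 h exposure, 8-pt conc-response (100 uM top, half-log), 0.5% DMSO vehicle, duplicates. CFLAR expression by qRT-PCR; ACTB/GAPDH/POLR2A normalization; gain or loss fit vs DMSO baseline.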

Read-out in test [4]: Forkhead box O1 (FOXO1), FOXO1 (gene 2308)
As to the kind of experiment: LTEA_HepaRG_FOXO1: Life Technologies and Expression Analysis (LTEA) Assay for Forkhead box O1 (FOXO1) using HepaRG (AID 2283456). An outline of the steps:
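Readout is FOXO1 transcript level by multiplexed qRT-PCR against three housekeeping genes, curve-fitted in both directions relative to 0.5% DMSO vehicle. Human HepaRG cultures received chemicals for 48 h, up to 100 uM in half-log steps.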

Read-out in test [5]: growth arrest and DNA damage 45 (GADD45A), GADD45A (gene 1647)
The test is described as follows: LTEA_HepaRG_GADD45A: Life Technologies and Expression Analysis (LTEA) Assay for growth arrest and DNA damage 45 (GADD45A) using HepaRG (AID 2283458). The procedure, abridged: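 Cells plated and cultured 48 h, switched to serum-free induction medium, then dosed for 48 h (100 uM top, half-log dilutions, 0.5% DMSO). RNA was isolated and transcript measured by Fluidigm qRT-PCR.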

Read-out in test [6]: Forkhead box O3 (FOXO3), FOXO3 (gene 2309)
The test is described as follows: LTEA_HepaRG_FOXO3: Life Technologies and Expression Analysis (LTEA) Assay for Forkhead box O3 (FOXO3) using HepaRG (AID 2283459). An outline of the steps:
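HepaRG, 48 h post-dose; 8 conc., half-log from 100 uM, 0.5% DMSO, duplicates; serum-free induction medium. Readout: FOXO3 mRNA, TaqMan qRT-PCR, housekeeping-normalized. Bidirectional curve fit vs DMSO baseline.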

Read-out in test [7]: growth arrest and DNA damage 45 (GADD45B), GADD45B (gene 4616)
The test is described as follows: LTEA_HepaRG_GADD45B: Life Technologies and Expression Analysis (LTEA) Assay for growth arrest and DNA damage 45 (GADD45B) using HepaRG (AID 2283461). An outline of the steps: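 Differentiated human HepaRG cells in serum-free induction medium exposed 48 h in duplicate to eight concentrations, top 100 uM, half-log steps, 0.5% DMSO. GADD45B mRNA by TaqMan qRT-PCR, normalized to ACTB, GAPDH, POLR2A; bidirectional fit versus DMSO.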

Read-out in test [8]: ABC Transporter (ABCC3), ABCC3 (gene 8714)
The test is described as follows: LTEA_HepaRG_ABCC3: Life Technologies and Expression Analysis (LTEA) Assay for ABC Transporter (ABCC3) using HepaRG (AID 2283462). The procedure, abridged: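 Differentiated human HepaRG cells exposed 48 h in serum-free induction medium, 0.5% DMSO vehicle, 8-point half-log series to 100 uM in duplicate. ABCC3 mRNA by qRT-PCR, normalised to ACTB, GAPDH, POLR2A; bidirectional fit vs DMSO.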

Read-out in test [9]: ABC Transporter (ABCB11), ABCB11 (gene 8647)
The test is described as follows: LTEA_HepaRG_ABCB11: Life Technologies and Expression Analysis (LTEA) Assay for ABC Transporter (ABCB11) using HepaRG (AID 2283463). The procedure, abridged: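 ABCB11 transcript levels are read by Fluidigm TaqMan qRT-PCR after 48 h chemical treatment of human HepaRG cells. Concentrations span 100 uM downward in half-log steps with 0.5% DMSO; gain or loss is fitted against DMSO controls.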

Read-out in test [10]: ABC Transporter (ABCC2), ABCC2 (gene 1244)
As to the kind of experiment: LTEA_HepaRG_ABCC2: Life Technologies and Expression Analysis (LTEA) Assay for ABC Transporter (ABCC2) using HepaRG (AID 2283464). An outline of the steps: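 Differentiated HepaRG cells in serum-free induction medium exposed 48 h to eight half-log concentrations up to 100 uM, 0.5% DMSO, in duplicate. ABCC2 mRNA measured by qRT-PCR (TaqMan, Fluidigm), normalized to ACTB, GAPDH and POLR2A. Fitted in both directions against DMSO.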

Read-out in test [11]: Broad substrate specificity ATP-binding cassette transporter ABCG2 (Homo sapiens) (UniProt Q9UNQ0)
As to the kind of experiment: LTEA_HepaRG_ABCG2: Life Technologies and Expression Analysis (LTEA) Assay for ABC Transporter (ABCG2) using HepaRG (AID 2283465). The procedure, abridged: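 Read-out is ABCG2 mRNA induction or loss quantified by qRT-PCR after 48 h chemical treatment of human HepaRG cells, normalized to three housekeeping genes. Concentrations reached 100 uM top in half-log steps; fitting was bidirectional against 0.5% DMSO.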

Read-out in test [12]: ATP-citrate lyase (ACLY), ACLY (gene 47)
The test is described as follows: LTEA_HepaRG_ACLY: Life Technologies and Expression Analysis (LTEA) Assay for ATP-citrate lyase (ACLY) using HepaRG (AID 2283466). An outline of the steps:
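HepaRG, 48 h exposure, 8-pt half-log dilutions (top 100 uM), 0.5% DMSO. Readout: ACLY mRNA, TaqMan qRT-PCR, housekeeping-normalized (ACTB/GAPDH/POLR2A). Bidirectional curve fit vs DMSO.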

Read-out in test [13]: Peroxisomal acyl-coenzyme A oxidase 1 (ACOX1) gene, ACOX1 (gene 51)
The test is described as follows: LTEA_HepaRG_ACOX1: Life Technologies and Expression Analysis (LTEA) Assay for Peroxisomal acyl-coenzyme A oxidase 1 (ACOX1) gene using HepaRG (AID 2283467). The procedure, abridged:
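Measured by qRT-PCR against three housekeeping genes: ACOX1 transcript change in human HepaRG cells after 48 h dosing. Concentrations ran up to 100 uM in half-log steps. Curves were fitted bidirectionally relative to 0.5% DMSO.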

Read-out in test [14]: Alkaline Phosphatase, Placental (ALPP) gene, ALPP (gene 250)
As to the kind of experiment: LTEA_HepaRG_ALPP: Life Technologies and Expression Analysis (LTEA) Assay for Alkaline Phosphatase, Placental (ALPP) gene using HepaRG (AID 2283468). The procedure, abridged: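 HepaRG cells plated 48 h, then exposed in duplicate for 48 h in serum-free induction medium to 8-point half-log series from 100 uM in 0.5% DMSO. ALPP mRNA by TaqMan qRT-PCR, normalized to ACTB/GAPDH/POLR2A; bidirectional fit versus DMSO.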

Read-out in test [15]: Bcl-2 (BAD) gene, BAD (gene 572)
The test is described as follows: LTEA_HepaRG_BAD: Life Technologies and Expression Analysis (LTEA) Assay for Bcl-2 (BAD) gene using HepaRG (AID 2283469). An outline of the steps: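 BAD transcript change, measured by qRT-PCR against three housekeeping genes and fitted in both directions relative to 0.5% DMSO, after 48 h chemical treatment of human HepaRG liver cells at concentrations up to 100 uM.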

Read-out in test [16]: Bcl-2 (BAX) gene, BAX (gene 581)
As to the kind of experiment: LTEA_HepaRG_BAX: Life Technologies and Expression Analysis (LTEA) Assay for Bcl-2 (BAX) gene using HepaRG (AID 2283470). The procedure, abridged: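 HepaRG (human liver), 48 h exposure, duplicate wells. 8-pt curve, half-log from 100 uM, 0.5% DMSO. BAX transcript by TaqMan qRT-PCR; ACTB/GAPDH/POLR2A normalization; gain or loss vs DMSO baseline.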

Read-out in test [17]: Alpha-fetoprotein (AFP) gene, AFP (gene 174)
As to the kind of experiment: LTEA_HepaRG_AFP: Life Technologies and Expression Analysis (LTEA) Assay for Alpha-fetoprotein (AFP) gene using HepaRG (AID 2283472). An outline of the steps: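 HepaRG, single lot; 48 h post-plating -> serum-free induction medium; cpd 8-pt, 100 uM top, half-log, 0.5% DMSO, duplicate, 48 h. RNA -> qRT-PCR AFP, norm ACTB/GAPDH/POLR2A. Bidirectional fit vs DMSO.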

Read-out in test [18]: ABC Transporter (ABCB1), ABCB1 (gene 5243)
The test is described as follows: LTEA_HepaRG_ABCB1: Life Technologies and Expression Analysis (LTEA) Assay for ABC Transporter (ABCB1) using HepaRG (AID 2283460). The procedure, abridged:
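Expression of ABCB1 was quantified by qRT-PCR against three housekeeping genes after human HepaRG cultures received test chemicals for 48 hours. Concentrations spanned eight half-log steps topping at 100 uM in 0.5% DMSO; gain or loss of signal was fitted relative to vehicle.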

Read-out in test [19]: adenosine kinase (ADK) gene, ADK (gene 132)
As to the kind of experiment: LTEA_HepaRG_ADK: Life Technologies and Expression Analysis (LTEA) Assay for adenosine kinase (ADK) gene using HepaRG (AID 2283471). An outline of the steps: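 ADK expression quantified by qRT-PCR, normalised to three housekeeping genes, after 48 h exposure of HepaRG cells to eight concentrations (top 100 uM, half-log steps, duplicate, 0.5% DMSO). Up- or down-regulation fitted relative to vehicle.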

Sequence of Broad substrate specificity ATP-binding cassette transporter ABCG2 (Homo sapiens) (Q9UNQ0 whole entry, looked up): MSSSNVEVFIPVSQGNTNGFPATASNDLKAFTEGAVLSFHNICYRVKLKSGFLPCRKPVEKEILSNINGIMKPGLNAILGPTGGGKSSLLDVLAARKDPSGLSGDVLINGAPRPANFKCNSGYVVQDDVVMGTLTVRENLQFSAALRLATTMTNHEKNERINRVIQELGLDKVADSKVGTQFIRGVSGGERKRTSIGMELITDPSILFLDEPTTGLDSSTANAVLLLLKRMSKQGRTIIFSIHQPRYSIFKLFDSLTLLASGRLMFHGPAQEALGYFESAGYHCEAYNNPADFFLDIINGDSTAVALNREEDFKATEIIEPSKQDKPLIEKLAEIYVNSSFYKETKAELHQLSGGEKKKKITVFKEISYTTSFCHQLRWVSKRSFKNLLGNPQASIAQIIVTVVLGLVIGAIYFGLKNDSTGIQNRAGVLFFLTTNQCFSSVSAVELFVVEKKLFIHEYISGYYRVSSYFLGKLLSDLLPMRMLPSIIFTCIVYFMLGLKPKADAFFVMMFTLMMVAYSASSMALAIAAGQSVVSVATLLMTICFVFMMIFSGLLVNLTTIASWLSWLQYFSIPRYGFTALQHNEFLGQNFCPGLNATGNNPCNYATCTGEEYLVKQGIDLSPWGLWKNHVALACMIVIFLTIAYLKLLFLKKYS

For `c1ccc2c(c1)oc1ccccc12`, the call in test [1], in [3], in test [4], in test [5], in test [6] and in test [7] was inactive. In addition, the result in [8], in [9], in test [10], in test [11], in [12] and in test [13] was inactive. In addition, the molecule was called inactive in [14], in [15], in test [16] and in [17]. For the same molecule, the AC50 in [2] is 50 µM (active).
As to `CN(C)[C@@H]1C(=O)C(C(N)=O)=C(O)[C@@]2(O)C(=O)C3=C(O)c4c(O)cccc4[C@@](C)(O)[C@H]3C[C@@H]12`, the result in test [1], in test [3], in [4], in test [5], in test [6] and in test [18] was inactive. Moreover, the molecule was called inactive in test [7], in [8], in test [9], in test [10], in test [11] and in test [12]. The result in test [13], in [14], in [15], in test [19] and in test [17] was inactive. Further, in test [2], the half-maximal activity concentration (AC50) is 34.7 µM (active).
